Tests used:
Test in all cases: SPOT peptide array binding signal intensity (averaged, normalized) (arbitrary units (background-subtracted, floor 0; scale differs between SH3 domains)); higher = stronger binding of the SH3 domain to the peptide
AgAbp1 = target: AgAbp1
Method in brief: (§1)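 GST-fused SH3 domains from four yeast species were expressed in E. coli BL21(DE3), purified on glutathione Sepharose and incubated at 10 μg/ml overnight at 4°C in TBS-based blocking buffer on cellulose membranes carrying synthetic 15-mer peptides, with cysteines replaced by serines. Bound protein was detected with anti-GST antibody, an HRP anti-mouse secondary and luminol, then imaged and quantified with Genespotter. Binding signal is the normalized, background-subtracted spot intensity averaged over replicates, in arbitrary units that differ between domains.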

AgBbc1 = target: AgBbc1
Method in brief: as §1

AgBem1-D1 = target: AgBem1-D1
Method in brief: as §1

AgBzz1-D1 = target: AgBzz1-D1
Method in brief: as §1

AgBzz1-D2 = target: AgBzz1-D2
Method in brief: as §1

AgCyk3 = target: AgCyk3
Method in brief: as §1

AgFus1 = target: AgFus1
Method in brief: as §1

AgHof1 = target: AgHof1
Method in brief: as §1

AgHse1 = target: AgHse1
Method in brief: as §1

AgLsb1 = target: AgLsb1
Method in brief: as §1

AgLsb4 = target: AgLsb4
Method in brief: as §1

AgMyo5 = target: AgMyo5
Method in brief: as §1

AgNbp2 = target: AgNbp2
Method in brief: as §1

AgRvs167 = target: AgRvs167
Method in brief: as §1

AgSho1 = target: AgSho1
Method in brief: as §1

AgSla1-D1-D2 = target: AgSla1-D1-D2
Method in brief: as §1

AgSla1-D3 = target: AgSla1-D3
Method in brief: as §1

CaAbp1-D1 = target: CaAbp1-D1
Method in brief: as §1

CaAbp1-D2 = target: CaAbp1-D2
Method in brief: as §1

CaBbc1 = target: CaBbc1
Method in brief: as §1

CaBem1-D1 = target: CaBem1-D1
Method in brief: as §1

CaBzz1-D1 = target: CaBzz1-D1
Method in brief: as §1

CaBzz1-D2 = target: CaBzz1-D2
Method in brief: as §1

CaCyk3 = target: CaCyk3
Method in brief: as §1

CaFus1 = target: CaFus1
Method in brief: as §1

CaHof1 = target: CaHof1
Method in brief: as §1

CaHse1 = target: CaHse1
Method in brief: as §1

CaLsb1 = target: CaLsb1
Method in brief: as §1

CaLsb4 = target: CaLsb4
Method in brief: as §1

CaMyo5 = target: CaMyo5
Method in brief: as §1

CaNbp2 = target: CaNbp2
Method in brief: as §1

CaRvs167 = target: CaRvs167
Method in brief: as §1

CaRvs167-3 = target: CaRvs167-3
Method in brief: as §1

CaSho1 = target: CaSho1
Method in brief: as §1

CaSla1-D1-D2 = target: CaSla1-D1-D2
Method in brief: as §1

CaSla1-D3 = target: CaSla1-D3
Method in brief: as §1

ScAbp1 = target: ScAbp1
Method in brief: as §1

ScBbc1 = target: ScBbc1
Method in brief: as §1

ScBem1-D1 = target: ScBem1-D1
Method in brief: as §1

ScBzz1-D1 = target: ScBzz1-D1
Method in brief: as §1

ScBzz1-D2 = target: ScBzz1-D2
Method in brief: as §1

ScCyk3 = target: ScCyk3
Method in brief: as §1

ScFus1 = target: ScFus1
Method in brief: as §1

ScHof1 = target: ScHof1
Method in brief: as §1

ScHse1 = target: ScHse1
Method in brief: as §1

ScLsb1 = target: ScLsb1
Method in brief: as §1

ScLsb2 = target: ScLsb2
Method in brief: as §1

ScLsb3 = target: ScLsb3
Method in brief: as §1

ScLsb4 = target: ScLsb4
Method in brief: as §1

ScMyo3 = target: ScMyo3
Method in brief: as §1

ScMyo5 = target: ScMyo5
Method in brief: as §1

ScNbp2 = target: ScNbp2
Method in brief: as §1

ScPex13 = target: ScPex13
Method in brief: as §1

ScRvs167 = target: ScRvs167
Method in brief: as §1

ScSho1 = target: ScSho1
Method in brief: as §1

ScSla1-D1-D2 = target: ScSla1-D1-D2
Method in brief: as §1

ScSla1-D3 = target: ScSla1-D3
Method in brief: as §1

SpAbp1-D1 = target: SpAbp1-D1
Method in brief: as §1

SpBbc1 = target: SpBbc1
Method in brief: as §1

SpBzz1-D1 = target: SpBzz1-D1
Method in brief: as §1

SpBzz1-D2 = target: SpBzz1-D2
Method in brief: as §1

SpCyk3 = target: SpCyk3
Method in brief: as §1

SpHof1 = target: SpHof1
Method in brief: as §1

SpHof1-2 = target: SpHof1-2
Method in brief: as §1

SpHof1-3 = target: SpHof1-3
Method in brief: as §1

SpHse1 = target: SpHse1
Method in brief: as §1

SpLsb1 = target: SpLsb1
Method in brief: as §1

SpLsb4 = target: SpLsb4
Method in brief: as §1

SpMyo1 = target: SpMyo1
Method in brief: as §1

SpNbp2 = target: SpNbp2
Method in brief: as §1

SpPex13 = target: SpPex13
Method in brief: as §1

SpRvs167 = target: SpRvs167
Method in brief: as §1

SpSla1-D1-D2 = target: SpSla1-D1-D2
Method in brief: as §1

SpSla1-D3 = target: SpSla1-D3
Method in brief: as §1

## TKFRISLGLPVGAIM
AgAbp1
  SPOT peptide array binding signal intensity: 4
AgBbc1
  SPOT peptide array binding signal intensity: 108
AgBem1-D1
  SPOT peptide array binding signal intensity: 429
AgBzz1-D1
  SPOT peptide array binding signal intensity: 100
AgBzz1-D2
  SPOT peptide array binding signal intensity: 109
AgCyk3
  SPOT peptide array binding signal intensity: 66
AgFus1
  SPOT peptide array binding signal intensity: 1490
AgHof1
  SPOT peptide array binding signal intensity: 91.5
AgHse1
  SPOT peptide array binding signal intensity: 911
AgLsb1
  SPOT peptide array binding signal intensity: 28
AgLsb4
  SPOT peptide array binding signal intensity: 513
AgMyo5
  SPOT peptide array binding signal intensity: 3.75
AgNbp2
  SPOT peptide array binding signal intensity: 422
AgRvs167
  SPOT peptide array binding signal intensity: 21.3
AgSho1
  SPOT peptide array binding signal intensity: 548
AgSla1-D1-D2
  SPOT peptide array binding signal intensity: 176
AgSla1-D3
  SPOT peptide array binding signal intensity: 12
CaAbp1-D1
  SPOT peptide array binding signal intensity: 112
CaAbp1-D2
  SPOT peptide array binding signal intensity: 134
CaBbc1
  SPOT peptide array binding signal intensity: 225
CaBem1-D1
  SPOT peptide array binding signal intensity: 199
CaBzz1-D1
  SPOT peptide array binding signal intensity: 592
CaBzz1-D2
  SPOT peptide array binding signal intensity: 334
CaCyk3
  SPOT peptide array binding signal intensity: 162
CaFus1
  SPOT peptide array binding signal intensity: 4760
CaHof1
  SPOT peptide array binding signal intensity: 1.25
CaHse1
  SPOT peptide array binding signal intensity: 193
CaLsb1
  SPOT peptide array binding signal intensity: 31
CaLsb4
  SPOT peptide array binding signal intensity: 280
CaMyo5
  SPOT peptide array binding signal intensity: 69.2
CaNbp2
  SPOT peptide array binding signal intensity: 498
CaRvs167
  SPOT peptide array binding signal intensity: 245
CaRvs167-3
  SPOT peptide array binding signal intensity: 2240
CaSho1
  SPOT peptide array binding signal intensity: 1360
CaSla1-D1-D2
  SPOT peptide array binding signal intensity: 126
CaSla1-D3
  SPOT peptide array binding signal intensity: 602
ScAbp1
  SPOT peptide array binding signal intensity: 13
ScBbc1
  SPOT peptide array binding signal intensity: 17
ScBem1-D1
  SPOT peptide array binding signal intensity: 66
ScBzz1-D1
  SPOT peptide array binding signal intensity: 95
ScBzz1-D2
  SPOT peptide array binding signal intensity: 392
ScCyk3
  SPOT peptide array binding signal intensity: 292
ScFus1
  SPOT peptide array binding signal intensity: 2830
ScHof1
  SPOT peptide array binding signal intensity: 2.5
ScHse1
  SPOT peptide array binding signal intensity: 1460
ScLsb1
  SPOT peptide array binding signal intensity: 19.8
ScLsb2
  SPOT peptide array binding signal intensity: 30
ScLsb3
  SPOT peptide array binding signal intensity: 329
ScLsb4
  SPOT peptide array binding signal intensity: 72
ScMyo3
  SPOT peptide array binding signal intensity: 4
ScMyo5
  SPOT peptide array binding signal intensity: 12
ScNbp2
  SPOT peptide array binding signal intensity: 702
ScPex13
  SPOT peptide array binding signal intensity: 65.5
ScRvs167
  SPOT peptide array binding signal intensity: 80.7
ScSho1
  SPOT peptide array binding signal intensity: 2880
ScSla1-D1-D2
  SPOT peptide array binding signal intensity: 333
ScSla1-D3
  SPOT peptide array binding signal intensity: 122
SpAbp1-D1
  SPOT peptide array binding signal intensity: 68
SpBbc1
  SPOT peptide array binding signal intensity: 55
SpBzz1-D1
  SPOT peptide array binding signal intensity: 537
SpBzz1-D2
  SPOT peptide array binding signal intensity: 5
SpCyk3
  SPOT peptide array binding signal intensity: 55
SpHof1
  SPOT peptide array binding signal intensity: 183
SpHof1-2
  SPOT peptide array binding signal intensity: 78.2
SpHof1-3
  SPOT peptide array binding signal intensity: 760
SpHse1
  SPOT peptide array binding signal intensity: 664
SpLsb1
  SPOT peptide array binding signal intensity: 35.5
SpLsb4
  SPOT peptide array binding signal intensity: 100
SpMyo1
  SPOT peptide array binding signal intensity: 20.5
SpNbp2
  SPOT peptide array binding signal intensity: 1390
SpPex13
  SPOT peptide array binding signal intensity: 239
SpRvs167
  SPOT peptide array binding signal intensity: 39.2
SpSla1-D1-D2
  SPOT peptide array binding signal intensity: 6
SpSla1-D3
  SPOT peptide array binding signal intensity: 51.5

Reference: the supplement of paper PMC4466140
